Data from paper PMC7862700, “An all-to-all approach to the identification of sequence-specific readers for epigenetic DNA modifications on cytosine”.

Key:
Test in all cases: DAPPL (digital affinity profiling via proximity ligation, sequencing); 10 mM Tris-HCl pH 7.5, 50 mM NaCl, 1 mM DTT, 4% glycerol, room temperature, 30 min; GST-TFs on glutathione beads, 16-mer random dsDNA library, 0.1% formaldehyde crosslink after washing; high values mean tight binding
FLI1 = target: T1, FLI1 (Homo sapiens, UniProt Q01543 1-452); settings: protein: recombinant; tags: N-terminal GST; dsDNA, one strand shown
T1 sequence: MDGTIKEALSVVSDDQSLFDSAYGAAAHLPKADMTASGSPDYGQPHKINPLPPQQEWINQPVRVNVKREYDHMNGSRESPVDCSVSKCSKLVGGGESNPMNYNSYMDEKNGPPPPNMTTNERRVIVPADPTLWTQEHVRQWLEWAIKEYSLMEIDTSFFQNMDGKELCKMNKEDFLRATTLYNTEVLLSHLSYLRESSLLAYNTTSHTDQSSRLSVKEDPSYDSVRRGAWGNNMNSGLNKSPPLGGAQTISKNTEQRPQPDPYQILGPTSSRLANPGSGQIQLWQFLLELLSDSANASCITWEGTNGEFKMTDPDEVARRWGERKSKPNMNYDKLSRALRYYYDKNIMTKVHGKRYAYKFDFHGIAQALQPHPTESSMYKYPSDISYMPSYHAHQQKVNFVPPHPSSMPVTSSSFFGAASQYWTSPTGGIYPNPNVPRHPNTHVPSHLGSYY
Method in brief: (§1)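 Pools of DNA-barcoded human transcription factors, expressed in yeast as GST fusions on glutathione beads and combined with a tag-only sample, were incubated with 200 nmole of a 16-mer random double-stranded DNA library. Incubation took 30 min at room temperature in Tris/NaCl/DTT/glycerol buffer and was followed by washing, 0.1% formaldehyde crosslinking, proximity ligation (BsaI/T4 ligase, 1 h, 37 °C), PCR amplification and sequencing on an Illumina NextSeq500. Binding signal is the ratio of a hexamer's read frequency for a factor to its frequency for the tag-only sample.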

ELK1 = target: T2, ELK1 (Homo sapiens, UniProt P19419 1-428); settings: protein: recombinant; tags: N-terminal GST; dsDNA, one strand shown
T2 sequence: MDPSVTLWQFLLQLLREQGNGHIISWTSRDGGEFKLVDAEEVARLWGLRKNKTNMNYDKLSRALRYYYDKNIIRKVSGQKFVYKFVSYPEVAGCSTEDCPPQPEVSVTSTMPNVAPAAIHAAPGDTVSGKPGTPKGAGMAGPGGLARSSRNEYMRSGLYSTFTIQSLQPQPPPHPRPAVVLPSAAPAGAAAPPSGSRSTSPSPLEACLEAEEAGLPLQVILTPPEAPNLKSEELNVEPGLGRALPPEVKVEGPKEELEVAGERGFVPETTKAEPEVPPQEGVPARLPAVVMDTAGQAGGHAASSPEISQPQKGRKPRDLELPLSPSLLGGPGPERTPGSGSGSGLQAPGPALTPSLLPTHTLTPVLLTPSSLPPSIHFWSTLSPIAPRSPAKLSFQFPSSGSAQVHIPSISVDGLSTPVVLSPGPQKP
Method in brief: as §1

GABPA = target: T3, GABPA (Homo sapiens, UniProt Q06546 1-454); settings: protein: recombinant; tags: N-terminal GST; dsDNA, one strand shown
T3 sequence: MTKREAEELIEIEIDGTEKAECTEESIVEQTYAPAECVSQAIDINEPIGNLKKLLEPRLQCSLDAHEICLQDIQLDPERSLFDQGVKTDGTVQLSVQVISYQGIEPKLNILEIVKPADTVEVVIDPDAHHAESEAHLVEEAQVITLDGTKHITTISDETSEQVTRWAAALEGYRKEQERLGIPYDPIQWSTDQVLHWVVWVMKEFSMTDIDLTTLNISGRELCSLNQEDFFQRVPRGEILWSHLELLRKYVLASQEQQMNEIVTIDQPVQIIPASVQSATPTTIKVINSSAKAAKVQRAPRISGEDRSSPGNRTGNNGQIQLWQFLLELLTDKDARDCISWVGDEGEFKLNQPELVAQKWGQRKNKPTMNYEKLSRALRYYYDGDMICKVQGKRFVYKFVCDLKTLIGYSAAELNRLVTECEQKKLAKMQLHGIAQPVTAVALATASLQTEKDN
Method in brief: as §1

ERG = target: T4, ERG (Homo sapiens, UniProt P11308 1-479); settings: protein: recombinant; tags: N-terminal GST; dsDNA, one strand shown
T4 sequence: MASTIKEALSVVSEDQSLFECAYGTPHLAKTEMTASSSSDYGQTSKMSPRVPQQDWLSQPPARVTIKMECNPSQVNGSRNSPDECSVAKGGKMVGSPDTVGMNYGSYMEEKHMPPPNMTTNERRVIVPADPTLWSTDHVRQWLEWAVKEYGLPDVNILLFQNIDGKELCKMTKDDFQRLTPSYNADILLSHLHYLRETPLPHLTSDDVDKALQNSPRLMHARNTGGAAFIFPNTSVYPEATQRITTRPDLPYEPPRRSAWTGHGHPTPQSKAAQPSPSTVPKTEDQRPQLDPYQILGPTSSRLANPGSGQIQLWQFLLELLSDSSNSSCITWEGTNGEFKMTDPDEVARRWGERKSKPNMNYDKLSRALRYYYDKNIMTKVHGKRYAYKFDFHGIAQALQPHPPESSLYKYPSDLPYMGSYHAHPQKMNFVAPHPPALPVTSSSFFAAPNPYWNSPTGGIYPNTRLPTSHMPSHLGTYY
Method in brief: as §1

ELF1 = ELF1 (Homo sapiens, UniProt P32519 1-619); settings: protein: recombinant; tags: N-terminal GST; dsDNA, one strand shown
Method in brief: as §1

EHF = target: T5, EHF (Homo sapiens, UniProt Q9NZC4 1-300); settings: protein: recombinant; tags: N-terminal GST; dsDNA, one strand shown
T5 sequence: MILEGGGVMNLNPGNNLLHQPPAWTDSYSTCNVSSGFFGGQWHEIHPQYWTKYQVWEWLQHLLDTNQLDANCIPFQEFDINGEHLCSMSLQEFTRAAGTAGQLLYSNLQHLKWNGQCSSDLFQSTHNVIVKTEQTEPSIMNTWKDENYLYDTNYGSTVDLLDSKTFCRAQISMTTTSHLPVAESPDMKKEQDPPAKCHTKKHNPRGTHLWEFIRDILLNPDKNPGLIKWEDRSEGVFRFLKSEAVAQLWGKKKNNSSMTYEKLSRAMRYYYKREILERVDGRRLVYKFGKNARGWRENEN
Method in brief: as §1

SPIB = SPIB (Homo sapiens, UniProt Q01892 1-262); settings: protein: recombinant; tags: N-terminal GST; dsDNA, one strand shown
Method in brief: as §1

FEV = target: T6, FEV (Homo sapiens, UniProt Q99581 1-238); settings: protein: recombinant; tags: N-terminal GST; dsDNA, one strand shown
T6 sequence: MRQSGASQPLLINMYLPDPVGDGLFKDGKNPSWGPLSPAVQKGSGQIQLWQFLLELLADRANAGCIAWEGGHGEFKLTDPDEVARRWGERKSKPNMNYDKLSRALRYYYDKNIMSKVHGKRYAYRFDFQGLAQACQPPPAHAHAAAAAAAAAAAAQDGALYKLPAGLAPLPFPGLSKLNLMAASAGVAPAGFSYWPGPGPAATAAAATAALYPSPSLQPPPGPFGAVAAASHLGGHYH
Method in brief: as §1

ETV5 = ETV5 (Homo sapiens, UniProt P41161 1-510); settings: protein: recombinant; tags: N-terminal GST; dsDNA, one strand shown
Method in brief: as §1

HSF1 = HSF1 (Homo sapiens, UniProt Q00613 1-529); settings: protein: recombinant; tags: N-terminal GST; chain copies: 3; dsDNA, one strand shown
Method in brief: as §1

SPIC = target: T7, SPIC (Homo sapiens, UniProt Q8N5J4 1-248); settings: protein: recombinant; tags: N-terminal GST; dsDNA, one strand shown
T7 sequence: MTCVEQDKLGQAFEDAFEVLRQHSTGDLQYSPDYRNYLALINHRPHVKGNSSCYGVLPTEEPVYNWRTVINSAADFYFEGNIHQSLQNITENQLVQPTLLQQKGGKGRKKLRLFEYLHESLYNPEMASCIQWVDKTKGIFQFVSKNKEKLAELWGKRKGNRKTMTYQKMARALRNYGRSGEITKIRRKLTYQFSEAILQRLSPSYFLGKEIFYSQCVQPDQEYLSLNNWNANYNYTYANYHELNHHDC
Method in brief: as §1

ELF4 = ELF4 (Homo sapiens, UniProt Q99607 1-663); settings: protein: recombinant; tags: N-terminal GST; dsDNA, one strand shown
Method in brief: as §1

ELK4 = target: T8, ELK4 (Homo sapiens, UniProt P28324-2 1-405); settings: protein: recombinant; tags: N-terminal GST; dsDNA, one strand shown
T8 sequence: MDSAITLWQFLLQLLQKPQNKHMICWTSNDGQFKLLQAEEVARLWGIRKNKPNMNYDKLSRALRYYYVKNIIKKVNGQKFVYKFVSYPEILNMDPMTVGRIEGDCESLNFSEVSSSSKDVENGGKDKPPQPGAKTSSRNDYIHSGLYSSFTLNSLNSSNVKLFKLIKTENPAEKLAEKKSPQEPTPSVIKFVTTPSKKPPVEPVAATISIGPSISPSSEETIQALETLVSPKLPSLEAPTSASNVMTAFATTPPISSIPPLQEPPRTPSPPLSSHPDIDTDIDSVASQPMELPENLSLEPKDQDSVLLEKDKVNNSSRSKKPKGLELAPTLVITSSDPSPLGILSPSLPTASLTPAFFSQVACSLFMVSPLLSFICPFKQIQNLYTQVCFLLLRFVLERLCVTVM
Method in brief: as §1

ETV2 = target: T9, ETV2 (Homo sapiens, UniProt O00321 1-342); settings: protein: recombinant; tags: N-terminal GST; dsDNA, one strand shown
T9 sequence: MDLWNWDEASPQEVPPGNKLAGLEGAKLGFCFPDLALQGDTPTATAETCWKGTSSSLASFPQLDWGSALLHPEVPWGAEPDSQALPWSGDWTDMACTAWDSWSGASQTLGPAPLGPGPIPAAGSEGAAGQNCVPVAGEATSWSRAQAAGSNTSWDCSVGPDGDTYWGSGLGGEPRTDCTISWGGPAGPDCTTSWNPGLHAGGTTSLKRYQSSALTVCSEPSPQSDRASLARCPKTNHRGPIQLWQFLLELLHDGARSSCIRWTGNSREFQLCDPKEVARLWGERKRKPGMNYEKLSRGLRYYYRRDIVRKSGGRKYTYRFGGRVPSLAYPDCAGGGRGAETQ
Method in brief: as §1

ELF3 = target: T10, ELF3 (Homo sapiens, UniProt P78545 1-371); settings: protein: recombinant; tags: N-terminal GST; dsDNA, one strand shown
T10 sequence: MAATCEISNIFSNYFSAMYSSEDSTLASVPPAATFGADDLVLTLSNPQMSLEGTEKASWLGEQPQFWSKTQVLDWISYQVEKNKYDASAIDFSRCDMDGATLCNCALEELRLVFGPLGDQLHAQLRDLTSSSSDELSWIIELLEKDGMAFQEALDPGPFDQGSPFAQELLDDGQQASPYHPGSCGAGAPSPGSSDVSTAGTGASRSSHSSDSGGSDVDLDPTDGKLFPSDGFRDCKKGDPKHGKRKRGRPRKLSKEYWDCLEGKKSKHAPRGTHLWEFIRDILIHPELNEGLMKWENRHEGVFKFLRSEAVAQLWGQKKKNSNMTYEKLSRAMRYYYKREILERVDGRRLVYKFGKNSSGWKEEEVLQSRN
Method in brief: as §1

CRX = CRX (Homo sapiens, UniProt O43186 1-299); settings: protein: recombinant; tags: N-terminal GST; dsDNA, one strand shown
Method in brief: as §1

ETV1 = ETV1 (Homo sapiens, UniProt P50549 1-477); settings: protein: recombinant; tags: N-terminal GST; dsDNA, one strand shown
Method in brief: as §1

SPI1 = SPI1 (Homo sapiens, UniProt P17947 1-270); settings: protein: recombinant; tags: N-terminal GST; dsDNA, one strand shown
Method in brief: as §1

CRX, sequence (O43186 whole entry): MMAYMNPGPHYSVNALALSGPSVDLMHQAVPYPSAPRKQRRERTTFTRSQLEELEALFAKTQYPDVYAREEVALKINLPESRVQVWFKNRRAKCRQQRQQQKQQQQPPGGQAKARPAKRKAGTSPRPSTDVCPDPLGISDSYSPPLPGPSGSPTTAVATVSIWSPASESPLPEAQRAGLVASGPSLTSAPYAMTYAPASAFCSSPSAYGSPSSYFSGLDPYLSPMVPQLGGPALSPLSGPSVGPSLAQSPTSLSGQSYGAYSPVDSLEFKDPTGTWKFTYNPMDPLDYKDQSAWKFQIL
ELF1, sequence (P32519 whole entry): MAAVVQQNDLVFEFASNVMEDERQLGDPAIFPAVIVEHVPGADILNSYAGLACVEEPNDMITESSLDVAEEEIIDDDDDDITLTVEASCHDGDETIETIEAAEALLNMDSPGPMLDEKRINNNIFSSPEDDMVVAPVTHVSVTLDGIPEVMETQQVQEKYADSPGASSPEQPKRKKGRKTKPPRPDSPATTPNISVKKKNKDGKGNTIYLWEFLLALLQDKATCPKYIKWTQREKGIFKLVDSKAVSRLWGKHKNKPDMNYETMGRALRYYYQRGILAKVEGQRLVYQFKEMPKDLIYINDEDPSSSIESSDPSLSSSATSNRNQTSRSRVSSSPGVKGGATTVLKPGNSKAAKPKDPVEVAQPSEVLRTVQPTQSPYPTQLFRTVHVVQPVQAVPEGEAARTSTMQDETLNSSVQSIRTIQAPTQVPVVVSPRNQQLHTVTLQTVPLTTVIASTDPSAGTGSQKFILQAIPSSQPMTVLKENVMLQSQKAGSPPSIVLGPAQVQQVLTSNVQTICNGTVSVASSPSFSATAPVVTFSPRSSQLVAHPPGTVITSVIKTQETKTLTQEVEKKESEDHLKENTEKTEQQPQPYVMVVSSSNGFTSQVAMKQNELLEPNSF
ETV1, sequence (P50549 whole entry): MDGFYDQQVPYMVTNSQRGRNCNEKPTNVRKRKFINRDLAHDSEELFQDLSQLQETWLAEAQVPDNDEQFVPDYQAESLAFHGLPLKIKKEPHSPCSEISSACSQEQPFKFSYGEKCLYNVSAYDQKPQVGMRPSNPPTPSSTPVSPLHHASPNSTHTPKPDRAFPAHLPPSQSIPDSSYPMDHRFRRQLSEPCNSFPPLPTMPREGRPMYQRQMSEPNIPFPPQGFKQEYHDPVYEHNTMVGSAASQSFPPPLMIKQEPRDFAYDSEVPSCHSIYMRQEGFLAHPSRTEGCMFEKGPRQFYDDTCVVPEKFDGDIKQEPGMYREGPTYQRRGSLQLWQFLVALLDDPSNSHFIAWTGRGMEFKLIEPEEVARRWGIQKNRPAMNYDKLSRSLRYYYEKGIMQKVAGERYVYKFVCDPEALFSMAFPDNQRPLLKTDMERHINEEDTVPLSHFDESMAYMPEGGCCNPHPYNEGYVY
ELF4, sequence (Q99607 whole entry): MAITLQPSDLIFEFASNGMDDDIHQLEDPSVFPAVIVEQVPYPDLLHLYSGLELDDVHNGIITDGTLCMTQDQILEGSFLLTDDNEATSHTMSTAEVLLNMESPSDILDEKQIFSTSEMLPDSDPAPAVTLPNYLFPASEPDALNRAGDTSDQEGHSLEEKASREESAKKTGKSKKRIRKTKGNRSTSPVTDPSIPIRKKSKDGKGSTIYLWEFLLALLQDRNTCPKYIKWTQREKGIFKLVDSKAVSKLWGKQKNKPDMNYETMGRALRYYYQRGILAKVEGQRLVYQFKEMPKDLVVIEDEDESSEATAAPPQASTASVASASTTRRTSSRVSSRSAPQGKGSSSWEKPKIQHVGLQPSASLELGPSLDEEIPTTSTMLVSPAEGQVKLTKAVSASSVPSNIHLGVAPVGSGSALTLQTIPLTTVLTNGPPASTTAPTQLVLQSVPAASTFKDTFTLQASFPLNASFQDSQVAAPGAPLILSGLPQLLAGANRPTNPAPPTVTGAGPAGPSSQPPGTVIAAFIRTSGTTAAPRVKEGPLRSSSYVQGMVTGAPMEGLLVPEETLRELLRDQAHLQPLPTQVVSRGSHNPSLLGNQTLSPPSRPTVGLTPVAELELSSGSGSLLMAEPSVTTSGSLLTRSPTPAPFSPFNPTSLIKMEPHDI
SPIB, sequence (Q01892 whole entry): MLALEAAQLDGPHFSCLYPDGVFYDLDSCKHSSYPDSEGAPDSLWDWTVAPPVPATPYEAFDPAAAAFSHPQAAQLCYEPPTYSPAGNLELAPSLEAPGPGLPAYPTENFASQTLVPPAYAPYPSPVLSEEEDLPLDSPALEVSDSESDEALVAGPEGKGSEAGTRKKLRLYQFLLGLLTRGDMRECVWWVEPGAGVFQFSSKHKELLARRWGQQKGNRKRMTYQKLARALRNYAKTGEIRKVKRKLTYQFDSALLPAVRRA
ETV5, sequence (P41161 whole entry): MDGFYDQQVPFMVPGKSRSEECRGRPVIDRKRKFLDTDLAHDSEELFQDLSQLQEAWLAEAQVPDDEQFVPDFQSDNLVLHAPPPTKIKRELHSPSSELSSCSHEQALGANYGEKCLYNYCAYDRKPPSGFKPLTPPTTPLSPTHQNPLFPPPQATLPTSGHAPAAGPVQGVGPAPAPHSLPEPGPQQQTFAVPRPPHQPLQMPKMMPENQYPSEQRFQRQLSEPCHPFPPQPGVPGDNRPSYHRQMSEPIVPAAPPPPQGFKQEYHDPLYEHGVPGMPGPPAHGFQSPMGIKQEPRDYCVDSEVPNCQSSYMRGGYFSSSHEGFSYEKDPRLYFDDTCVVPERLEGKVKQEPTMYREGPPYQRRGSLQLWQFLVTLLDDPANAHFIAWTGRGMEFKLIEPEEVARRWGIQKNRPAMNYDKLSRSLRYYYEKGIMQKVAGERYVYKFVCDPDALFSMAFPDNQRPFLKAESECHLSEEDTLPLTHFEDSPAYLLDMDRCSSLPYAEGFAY
HSF1, sequence (Q00613 whole entry): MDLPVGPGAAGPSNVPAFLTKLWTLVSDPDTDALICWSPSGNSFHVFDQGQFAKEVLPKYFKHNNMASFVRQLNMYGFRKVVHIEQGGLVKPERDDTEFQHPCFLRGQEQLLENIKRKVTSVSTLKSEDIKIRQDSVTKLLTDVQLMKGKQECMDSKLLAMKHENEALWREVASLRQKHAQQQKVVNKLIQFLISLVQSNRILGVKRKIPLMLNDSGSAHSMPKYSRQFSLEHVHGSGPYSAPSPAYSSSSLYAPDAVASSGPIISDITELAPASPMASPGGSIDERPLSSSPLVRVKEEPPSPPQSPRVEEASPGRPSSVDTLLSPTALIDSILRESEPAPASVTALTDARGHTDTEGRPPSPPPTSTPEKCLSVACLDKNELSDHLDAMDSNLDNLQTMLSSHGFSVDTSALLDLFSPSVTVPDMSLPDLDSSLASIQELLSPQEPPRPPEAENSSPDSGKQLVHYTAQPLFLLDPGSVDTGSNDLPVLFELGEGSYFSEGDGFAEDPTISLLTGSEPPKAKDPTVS

| Sequence | binding signal (FLI1) | binding signal (ELK1) | binding signal (GABPA) | binding signal (ERG) | binding signal (ELF1) | binding signal (EHF) | binding signal (SPIB) | binding signal (FEV) | binding signal (ETV5) | binding signal (HSF1) | binding signal (SPIC) | binding signal (ELF4) | binding signal (ELK4) | binding signal (ETV2) | binding signal (ELF3) | binding signal (CRX) | binding signal (ETV1) | binding signal (SPI1) |
| --- | --- | --- | --- | --- | --- | --- | --- | --- | --- | --- | --- | --- | --- | --- | --- | --- | --- | --- |
| ACCCGA | 1.05 fold enrichment (6-mer frequency, TF over GST control) | 1.02 fold enrichment (6-mer frequency, TF over GST control) | 1.03 fold enrichment (6-mer frequency, TF over GST control) | 1.05 fold enrichment (6-mer frequency, TF over GST control) | 1.03 fold enrichment (6-mer frequency, TF over GST control) | 1.18 fold enrichment (6-mer frequency, TF over GST control) | 1.14 fold enrichment (6-mer frequency, TF over GST control) | 1.1 fold enrichment (6-mer frequency, TF over GST control) | 1.08 fold enrichment (6-mer frequency, TF over GST control) | 1.21 fold enrichment (6-mer frequency, TF over GST control) | 1.08 fold enrichment (6-mer frequency, TF over GST control) | 1.03 fold enrichment (6-mer frequency, TF over GST control) | 1.04 fold enrichment (6-mer frequency, TF over GST control) | 1.17 fold enrichment (6-mer frequency, TF over GST control) | 1.11 fold enrichment (6-mer frequency, TF over GST control) | 1.1 fold enrichment (6-mer frequency, TF over GST control) | 1.1 fold enrichment (6-mer frequency, TF over GST control) | – |
| AGGCTC | 1.04 fold enrichment (6-mer frequency, TF over GST control) | 1.03 fold enrichment (6-mer frequency, TF over GST control) | 1.12 fold enrichment (6-mer frequency, TF over GST control) | 1.06 fold enrichment (6-mer frequency, TF over GST control) | 1.12 fold enrichment (6-mer frequency, TF over GST control) | 1.08 fold enrichment (6-mer frequency, TF over GST control) | 1.03 fold enrichment (6-mer frequency, TF over GST control) | 1.06 fold enrichment (6-mer frequency, TF over GST control) | 1.02 fold enrichment (6-mer frequency, TF over GST control) | 1.14 fold enrichment (6-mer frequency, TF over GST control) | 1.15 fold enrichment (6-mer frequency, TF over GST control) | 1.07 fold enrichment (6-mer frequency, TF over GST control) | 1.06 fold enrichment (6-mer frequency, TF over GST control) | 1.01 fold enrichment (6-mer frequency, TF over GST control) | 1.02 fold enrichment (6-mer frequency, TF over GST control) | 1.29 fold enrichment (6-mer frequency, TF over GST control) | 1.06 fold enrichment (6-mer frequency, TF over GST control) | 1.02 fold enrichment (6-mer frequency, TF over GST control) |
